Assay outcomes deposited in PubChem by Paczesny and Yang Labs, IUPUI and University of Michigan.
This excerpt belongs to a sample that is enriched for hits.
ST2 inh: inhibitors of human ST2 (IL1RL1) binding to IL-33, primary screen, biochemical, AlphaLISA; Interleukin-1 receptor-like 1 (Homo sapiens), Q01638; AlphaLISA ST2-Fc/biotin-IL-33 interaction, 1 h; inhibition, % for hits at 17 µM; actives 2.3% (n = 78,000); in the data active = inhibition above about 30%
Target sequence (Q01638 whole entry, looked up): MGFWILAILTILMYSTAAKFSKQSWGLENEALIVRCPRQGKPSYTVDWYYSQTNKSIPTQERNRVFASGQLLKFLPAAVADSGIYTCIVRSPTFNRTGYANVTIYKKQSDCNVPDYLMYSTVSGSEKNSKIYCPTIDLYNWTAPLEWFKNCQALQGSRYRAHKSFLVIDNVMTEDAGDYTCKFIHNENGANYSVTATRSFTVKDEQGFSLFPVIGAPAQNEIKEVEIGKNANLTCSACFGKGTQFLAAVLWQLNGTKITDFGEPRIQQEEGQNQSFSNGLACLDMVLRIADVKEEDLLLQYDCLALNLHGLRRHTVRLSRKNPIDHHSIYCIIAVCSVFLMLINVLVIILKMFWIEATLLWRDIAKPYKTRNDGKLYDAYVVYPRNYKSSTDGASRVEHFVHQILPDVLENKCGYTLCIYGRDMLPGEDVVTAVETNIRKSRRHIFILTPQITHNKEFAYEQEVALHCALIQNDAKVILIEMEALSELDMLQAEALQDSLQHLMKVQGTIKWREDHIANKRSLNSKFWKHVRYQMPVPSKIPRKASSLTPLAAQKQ
An asterisk follows results filed as active; i = inactive; ! = a repeat was not active.

SMILES	ST2 inh
O=S(=O)(Nc1ccccn1)c1ccc(Br)cc1	i
CCN(CC)c1ccc(NS(=O)(=O)c2ccc(OC)cc2)cc1	35%*
O=C(CSCc1cccc(Br)c1)Nc1ccccc1Cl	i
Cc1ccc2[nH]c(=O)cc(C(=O)N3CCC(n4cc(C(C)(C)C)nn4)CC3)c2c1	i
CCOC(=O)C(C(C)C)N1C(=O)C2C3CCC(C3)C2C1=O (stereo unspecified)	i
O=C(O)c1cc(-c2ccccc2F)cc(S(=O)(=O)NCC2CCCO2)c1 (stereo unspecified)	i
CC(C)NC(=O)CC[C@@H]1CNC(=O)[C@@H]2C[C@H](NCc3cccc(OC(F)(F)F)c3)CN12	i
Cc1ncoc1C(=O)N1CCC(CCC(=O)Nc2ccc3c(c2)OCCO3)CC1	i
COc1ccc(NC(=O)N[C@H]2C[C@@H](c3nc(-c4ccc(OC)cc4)no3)N(C)C2)cc1	i
Cc1ccc(C2=NNC3(S2)C(=O)Nc2ccc(C)cc23)cc1 (stereo unspecified)	44%*
COc1cc(NC(=O)c2ccc(-c3ccccc3)cc2)c(OC)cc1Cl	i
CC(=O)c1ccc(NC(=O)c2cccc(Cl)c2)cc1	i
CC1=C(C(=O)NCc2ccccc2C)C2(CCN(S(C)(=O)=O)CC2)OC1=O	i
COc1ccccc1C(=O)NC1CCS(=O)(=O)C1 (stereo unspecified)	i
COc1ccccc1N=Cc1cccc([N+](=O)[O-])c1O	i
O=C1OC(c2ccc([N+](=O)[O-])cc2)=N/C1=C\c1ccccc1	i
Cc1cc(C)n(CCC(=O)N(C)CCc2noc(C(C)C)n2)c(=O)n1	i
N#C/C(=C\c1ccc(Cl)cc1)c1nc(-c2ccccc2)cs1	51%*
CN1CCCCc2c1nc1ccccc1c2N	i
CCOc1c(O)ccc(/C=C2\C(=O)Nc3ccc(Br)cc32)c1[N+](=O)[O-]	i
COc1ccc(-n2c(O)c(C=Nc3ccc(OC)c(OC)c3)c3ccccc3c2=O)cc1	i
Cc1ccc(CNS(=O)(=O)c2cc(Br)cc3c2N(C(=O)C2CC2)CC3)cc1	i
CN(C)CCNC(=O)c1ccc2c(c1)N(Cc1c(F)cccc1Cl)C(=O)CS2	i
COC(=O)C1=C(NC(=O)c2cc(C)cc(C)c2)CCS1	50%*
CC(=O)NC(=O)c1cc2cc(Cl)cc(Cl)c2oc1=Nc1cccc(C#N)c1	i
SMILES	ST2 inh
CC1=NN(c2ccccc2)C(=O)/C1=C\c1ccc(N(C)C)c(Br)c1	39%*
Cc1cccc(C(=O)N[C@@H]2CC[C@@H](N)C2)c1O	i
CCCc1ccc(S(=O)(=O)N2CCN(c3cc(-c4ccc(C)cc4)ncn3)CC2)cc1	i
CCc1ccc(N2C(=O)Nc3ccc(Br)cc3C2(O)C(=O)NC(C)C)cc1 (stereo unspecified)	i
CN(Cc1nc2c(s1)CCCC2)CC1CCN(CCc2ccc(F)cc2)CC1	i
Cc1ccc(C2OC(=O)c3ccccc32)cc1Cl (stereo unspecified)	i
O=C1NCCC[C@@H]1NC(=O)[C@H]1CN(C(=O)[C@@H]2CSCN2)CCN1S(=O)(=O)c1ccc(F)cc1	i
CN(C)CCN(C)[C@H]1[C@@H]2OC[C@@H](O2)[C@@H](NCc2ccc(OC(F)(F)F)cc2)[C@@H]1O	i
O=[N+]([O-])c1ccccc1CN1CCN(c2ncccn2)CC1	31%*
CC1=NN(c2ccc(Br)cc2)C(=O)/C1=C\c1ccc(-c2cccc([N+](=O)[O-])c2)o1	i
CCSc1nc2ccccc2n1Cc1ccccc1F	i
CCC(C)OC(=O)C1=C(C)NC2=C(C(=O)C(C(=O)OC)C(C)C2)C1c1ccc(OC)c(OC)c1 (stereo unspecified)	i
COCCn1cc(C(=O)N2CCC(C)CC2)c2c3ccccc3n(C)c2c1=O	i
COc1cc(/C=C2/C(=O)N(c3ccc(Cl)c(Cl)c3)N=C2C)ccc1OCC#N	i
C=CCN1C(=O)/C(=C/c2ccccc2)SC1=Nc1cccc([N+](=O)[O-])c1	47%*
Cc1ccn2c(NC(=O)c3ccccc3F)c(-c3ccccc3)nc2c1	i
O=C(O)Cc1c(C(=O)O)nc2ccccc2c1C(=O)O	i
O=C(Nc1nnc(-c2ccc(Cl)s2)o1)c1ccc(S(=O)(=O)N2CCCC2)cc1	i
O=C(C1CC1)N1CCc2cc(S(=O)(=O)NCc3ccc(F)cc3)ccc21	i
Cc1cccc(=O)n1CCC(=O)N1CCNCC1C(=O)N1CCOCC1 (stereo unspecified)	i
Cc1cccc(-c2noc([C@@H]3Cc4nc[nH]c4CN3C(=O)COCC(=O)O)n2)c1	i
O[C@@H]1CN(Cc2ccncc2Cl)CC[C@H]1c1ccc2ccccc2c1	i
Cc1nc(-c2ccc([N+](=O)[O-])cc2)cs1	i
Cc1cc(Cl)ccc1-c1ccc(C=O)o1	i
COc1ccc(Nc2cc(C)nc(Nc3ccc(NC(=O)CCC4CCCCC4)cc3)n2)cc1	40%*
SMILES	ST2 inh
O=C(NC1CCCCC1)c1cc(-c2ccc(Cl)c(Cl)c2)on1	i
N#Cc1ccccc1S(=O)(=O)N[C@H]1CO[C@H]2[C@@H]1OC[C@@H]2n1nnnc1Oc1ccc(-n2ccnc2)cc1	i
CCN(Cc1noc(C2CCC2)n1)Cc1nc[nH]c1C	i
O=C(O)CCCNC(=O)/C(=C/c1ccc2c(c1)OCO2)NC(=O)c1ccc(Br)cc1	i
O=C(CSc1nc2c([nH]c3ccccc32)c(=O)n1-c1ccc(F)cc1)N1CCCCC1	i
N#C/C(=C\c1ccc(F)cc1)c1nc(C2CC2)cs1	52%*
COc1cc(OC)c(OC)cc1CN1CCN(c2ccc(F)cc2)CC1	i
CC(NC(=O)C1=NNC(=O)CC1)c1ccccc1-n1cccn1 (stereo unspecified)	i
COc1ccc(C2(C(=O)N3CCCC(O)(CO)C3)CC2)cc1 (stereo unspecified)	i
O=C1c2ccccc2C(=O)C1C1=Nc2ccccc2NC(c2ccccc2)C1 (stereo unspecified)	31%*!
Cc1ccc(/C=C(/C#N)c2nc(-c3ccc(Cl)c(Cl)c3)cs2)o1	i
COc1ccc(C2SCCN2S(=O)(=O)c2ccc(Br)cc2)cc1[N+](=O)[O-] (stereo unspecified)	i
COCCN(Cc1ccc(C)cc1)Cc1c2ccccc2nn1C	i
CC(C)CCNC(=O)C1CCC(Cn2c(=O)c3sccc3n(CC(N)=O)c2=O)CC1 (stereo unspecified)	i
COc1ccc(Nc2cc(C)nc(N3CCN(S(=O)(=O)c4ccc(OC)c(C)c4)CC3)n2)cc1	i
Cc1nn(-c2ccccc2)c2c1C(c1ccc([N+](=O)[O-])o1)C(C#N)=C(N)O2 (stereo unspecified)	39%*
Clc1ccc(-c2cccc(-n3cnnc3)c2)s1	i
COCc1c(C(=O)N2CC[C@@H](c3ccc4c(c3)OCO4)[C@H](O)C2)noc1C	i
CC(=O)n1cc(C(C[N+](=O)[O-])SCc2ccccc2)c2ccccc21 (stereo unspecified)	41%*
CCOc1cccc(S(=O)(=O)N=C2C=C(C(C)(C)C)C(=O)C(C(C)(C)C)=C2)c1	i
COCCCNC(=O)c1ccc(N(Cc2ccccc2Cl)S(C)(=O)=O)cc1	i
Cc1cc(Oc2ccccc2F)c(F)cc1[N+](=O)[O-]	31%*
NS(=O)(=O)c1ccc(NC(=O)c2ccccc2[N+](=O)[O-])cc1	32%*
COc1ccc(/C=C/C#N)cc1	i
O=C(COc1ccccc1)Nc1ccc(Cl)cc1	i
Cc1ccc(C(=O)N2CCN(S(=O)(=O)c3ccccc3)C2c2ccc(N(C)C)cc2)cc1 (stereo unspecified)	i
O=C1CCC(=O)N(O)CCCCCNC(=O)CCC(=O)N(O)CCOCCNC(=O)CCC(=O)N(O)CCCCCN1	i
COc1ccc(N=c2scc(-c3ccc(I)cc3)n2CCO)cc1	55%*
O=C(O)C1CSC(c2ccccc2Cl)N1C(=O)c1cccc(Cl)c1 (stereo unspecified)	i
